From PubChem BioAssay (Tox21)
Results filed as inconclusive are left out. Active and inactive are the calls of the source. Unless noted, calls follow the shape of the dose curve; as a rule, active = well fitted curve in the direction sought with a large enough effect in the repeat runs; inconclusive = weak or mixed curves; inactive = no such curve, though single readings can be large; an effect the other way counts as inactive or inconclusive.

Assays:
[1] = qHTS assay to identify aromatase inhibitors - cell viability counter screen (AID 743084);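 also: cells stimulated with testosterone during compound exposure; nearly all actives have a fitted effect of over 55% in size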
[2] = qHTS assay to identify small molecule that activate the aryl hydrocarbon receptor (AhR) signaling pathway - cell viability counter screen (AID 743086);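 also: HepG2 liver cells carrying the AhR DRE luciferase reporter; series mostly up to about 70 µM; nearly all actives have a fitted effect of over 45% in size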
How it was run: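 Cytotoxicity counter screen: CellTiter-Fluor signal (30 min, 37 C) in 4000 HepG2 cells/well carrying the DRE-luciferase reporter, following 24 h compound exposure at 37 C.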

[3] = molecular target: Peroxisome proliferator-activated receptor gamma (Homo sapiens) (UniProt P37231); experiment: qHTS assay to identify small molecule agonists of the peroxisome proliferator-activated receptor gamma (PPARg) signaling pathway (AID 743094; active = well fitted activation curve with a large enough effect in the signal ratio in the repeat runs, not every such curve was filed as active; the % refers to the signal ratio)
Sequence of Peroxisome proliferator-activated receptor gamma (Homo sapiens) (P37231 whole entry, looked up): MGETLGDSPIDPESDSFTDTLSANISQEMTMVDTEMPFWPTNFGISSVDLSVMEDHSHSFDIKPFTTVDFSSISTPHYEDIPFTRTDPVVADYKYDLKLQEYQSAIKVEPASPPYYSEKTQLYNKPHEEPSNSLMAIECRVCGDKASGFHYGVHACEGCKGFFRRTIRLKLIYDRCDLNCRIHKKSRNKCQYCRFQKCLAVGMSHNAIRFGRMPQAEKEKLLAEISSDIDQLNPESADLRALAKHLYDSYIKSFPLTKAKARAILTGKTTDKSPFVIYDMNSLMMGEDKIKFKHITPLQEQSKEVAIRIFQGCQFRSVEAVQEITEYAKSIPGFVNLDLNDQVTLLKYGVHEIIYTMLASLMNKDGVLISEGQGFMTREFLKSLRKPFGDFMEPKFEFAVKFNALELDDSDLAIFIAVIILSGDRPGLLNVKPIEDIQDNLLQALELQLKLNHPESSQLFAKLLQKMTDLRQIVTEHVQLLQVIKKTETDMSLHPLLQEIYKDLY
How it was run: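 Cells from the PPARg UAS-bla HEK293H line are plated and incubated 5 h at 37C. Compounds in DMSO are pinned in and left 17 h at 37C. LiveBLAzer B/G substrate is then added for 1 h at room temperature before fluorescence is measured.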

[4] = molecular target: Peroxisome proliferator-activated receptor gamma (Homo sapiens) (UniProt P37231); experiment: qHTS assay to identify small molecule antagonists of the peroxisome proliferator-activated receptor gamma (PPARg) signaling pathway (AID 743191; calls by dose curve; also: series mostly up to about 63 µM; nearly all actives have a fitted effect of over 30% in size)
How it was run: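 Beta-lactamase reporter under UAS control in HEK293H PPARg-bla cells; compound treatment 17 h at 37C. Read-out: fluorescence intensity after 1 h room-temperature incubation with LiveBLAzer B/G FRET substrate.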

[5] = qHTS assay to identify small molecule antagonists of the peroxisome proliferator-activated receptor gamma (PPARg) signaling pathway - cell viability counter screen (AID 743194); also: nearly all actives have a fitted effect of over 55% in size
How it was run: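 Viability was measured as CellTiter-Glo luminescence in GeneBLAzer PPARg UAS-bla HEK293H cells. These cells had been exposed 17 h at 37 C to compounds together with rosiglitazone at 50 nM final, with the beta-lactamase readout taken in the same wells.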

[6] = qHTS assay for small molecule agonists of the antioxidant response element (ARE) signaling pathway (AID 743202; active = well fitted activation curve with a large enough effect in the signal ratio in the repeat runs, not every such curve was filed as active; the % refers to the signal ratio)
How it was run: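 Beta-lactamase reporter activity, read as fluorescence intensity, reflects ARE/Nrf2 pathway induction in HepG2 cells after 16 h compound exposure at 37 C; substrate loading was 2 h at room temperature.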

[7] = qHTS assay for small molecule agonists of the antioxidant response element (ARE) signaling pathway - cell viability counter screen (AID 743203; calls by dose curve; also: nearly all actives have a fitted effect of over 55% in size)
How it was run: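 Cytotoxicity was tested in parallel with the ARE reporter screen. ARE-bla HepG2 cells were exposed to compounds for 16 hrs, and viability was taken from CellTiter-Glo luminescence.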

[8] = qHTS assay for small molecule activators of the heat shock response signaling pathway - cell viability counter screen (AID 743209); also: nearly all actives have a fitted effect of over 50% in size
How it was run: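 Cytotoxicity counter screen run in parallel with the HSE beta-lactamase reporter, using the same wells. HeLa HSE-bla cells received compound for 5 h at 37 C; ATP-based CellTiter-Glo luminescence was measured after 30 min at room temperature.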

[9] = qHTS assay for small molecule activators of the heat shock response signaling pathway (AID 743210; active = well fitted activation curve with a large enough effect in the signal ratio in the repeat runs, with a control signal flat, not every such curve was filed as active; the % refers to the signal ratio;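 also: HeLa cells with beta-lactamase reporter driven by heat shock elements; series mostly up to about 63 µM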)
How it was run: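 Fluorescence from a cleaved B/G FRET substrate (2.5 h, room temp) reports HSE-driven beta-lactamase in HeLa cells treated 5 h at 37 C with DMSO-dissolved compounds.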

[10] = qHTS assay to identify small molecule agonists of the peroxisome proliferator-activated receptor delta (PPARd) signaling pathway - cell viability counter screen (AID 743211); also: nearly all actives have a fitted effect of over 55% in size
How it was run: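 Read-out: CellTiter-Glo luminescence, 30 min RT, measured in the same wells as the beta-lactamase reporter. Cells: GeneBLAzer PPAR delta UAS-bla HEK293H, 3000 cells/well, compound exposure 17 h at 37C.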

[11] = molecular target: Peroxisome proliferator-activated receptor delta (Homo sapiens) (UniProt Q03181); experiment: qHTS assay to identify small molecule agonists of the peroxisome proliferator-activated receptor delta (PPARd) signaling pathway (AID 743212; calls by dose curve)
Sequence of Peroxisome proliferator-activated receptor delta (Homo sapiens) (Q03181 whole entry, looked up): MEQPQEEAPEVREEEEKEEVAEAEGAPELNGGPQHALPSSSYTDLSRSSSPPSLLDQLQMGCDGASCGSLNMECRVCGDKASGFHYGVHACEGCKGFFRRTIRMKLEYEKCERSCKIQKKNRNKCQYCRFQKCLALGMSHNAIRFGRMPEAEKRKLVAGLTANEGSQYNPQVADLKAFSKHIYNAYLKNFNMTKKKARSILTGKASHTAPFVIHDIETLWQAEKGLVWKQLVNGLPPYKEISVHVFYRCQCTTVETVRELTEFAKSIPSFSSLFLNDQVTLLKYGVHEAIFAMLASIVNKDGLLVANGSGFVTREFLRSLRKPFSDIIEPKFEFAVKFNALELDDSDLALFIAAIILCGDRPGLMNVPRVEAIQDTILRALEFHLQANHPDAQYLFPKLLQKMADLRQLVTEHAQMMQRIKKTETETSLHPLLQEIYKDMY
How it was run: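 Steps: seed PPARd-bla HEK293H cells; incubate 5 h, 37 C, 5% CO2; add compounds in DMSO; incubate, 37 C; add LiveBLAzer B/G FRET substrate; hold 2 h at room temperature; measure fluorescence.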

[12] = qHTS assay to identify small molecule antagonists of the peroxisome proliferator-activated receptor delta (PPARd) signaling pathway - cell viability counter screen (AID 743213); also: nearly all actives have a fitted effect of over 50% in size
How it was run: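 Luminescence from CellTiter-Glo, added after the bla read and incubated 30 min at room temperature, gives viability of HEK293H PPARd-bla cells exposed to compounds for 17 h at 37 C with 300 nM L165041.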

[13] = molecular target: Peroxisome proliferator-activated receptor delta (Homo sapiens) (UniProt Q03181); experiment: qHTS assay to identify small molecule antagonists of the peroxisome proliferator-activated receptor delta (PPARd) signaling pathway (AID 743215; active = well fitted inhibition curve with a large enough effect in the signal ratio in the repeat runs, not every such curve was filed as active; the % refers to the signal ratio;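 also: cells stimulated with agonist L165041 at 300 nM final during compound exposure; series mostly up to about 62 µM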)
How it was run: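 Cells: HEK293H with a UAS-driven beta-lactamase reporter responsive to PPARd. Compounds were co-added with L165041 (300 nM, final) and incubated 17 h at 37 C before a 2 h room-temperature FRET substrate step and fluorescence reading.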

[14] = molecular target: Bile acid receptor (Homo sapiens) (UniProt Q96RI1); experiment: qHTS assay to identify small molecule antagonists of the farnesoid-X-receptor (FXR) signaling pathway (AID 743217; active = well fitted inhibition curve with a large enough effect in the signal ratio in the repeat runs, not every such curve was filed as active; the % refers to the signal ratio)
Sequence of Bile acid receptor (Homo sapiens) (Q96RI1 whole entry, looked up): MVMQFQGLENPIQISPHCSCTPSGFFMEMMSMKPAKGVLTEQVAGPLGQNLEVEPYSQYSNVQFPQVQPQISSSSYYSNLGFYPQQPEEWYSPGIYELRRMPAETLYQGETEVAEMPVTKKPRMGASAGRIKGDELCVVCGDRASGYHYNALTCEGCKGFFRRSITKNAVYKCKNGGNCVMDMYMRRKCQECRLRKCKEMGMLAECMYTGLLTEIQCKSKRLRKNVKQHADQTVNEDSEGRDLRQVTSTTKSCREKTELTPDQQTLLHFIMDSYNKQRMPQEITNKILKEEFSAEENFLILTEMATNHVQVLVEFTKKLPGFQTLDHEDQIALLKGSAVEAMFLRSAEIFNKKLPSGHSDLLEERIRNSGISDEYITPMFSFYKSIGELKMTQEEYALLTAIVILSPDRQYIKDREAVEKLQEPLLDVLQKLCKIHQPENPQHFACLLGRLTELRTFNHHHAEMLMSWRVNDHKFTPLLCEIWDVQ
How it was run: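 Cells carrying a UAS-driven beta-lactamase reporter (GeneBLAzer FXR-UAS-bla HEK 293T) were plated and rested 5 h at 37 °C. Compounds in DMSO were added alongside chenodeoxycholic acid agonist at 50 uM final and left 16 h at 37 °C before FRET substrate readout.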

[15] = qHTS assay to identify small molecule agonists of the farnesoid-X-receptor (FXR) signaling pathway - cell viability counter screen (AID 743218); also: nearly all actives have a fitted effect of over 45% in size
How it was run: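 Cells were seeded, left 5 h at 37 C and 5% CO2, then dosed with compound in DMSO for 16 h. After the beta-lactamase FRET read, CellTiter-Glo was added and luminescence measured 30 min later.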

[16] = molecular target: Bile acid receptor (Homo sapiens) (UniProt Q96RI1); experiment: qHTS assay to identify small molecule agonists of the farnesoid-X-receptor (FXR) signaling pathway (AID 743220; active = well fitted activation curve with a large enough effect in the signal ratio in the repeat runs, not every such curve was filed as active; the % refers to the signal ratio)
How it was run: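 FXR-UAS-bla HEK 293T cells carrying a UAS-driven beta-lactamase reporter were plated for 5 h at 37C/5% CO2, then exposed to DMSO-dissolved Tox21 10K compounds for 16 h at 37C. A LiveBLAzer B/G FRET substrate was loaded for 2 h at room temperature before fluorescence reading.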

[17] = qHTS assay to identify small molecule antagonists of the farnesoid-X-receptor (FXR) signaling pathway - cell viability counter screen (AID 743221; active = well fitted cell-killing curve with a large enough effect in the repeat runs, not every such curve was filed as active; also: nearly all actives have a fitted effect of over 50% in size)
How it was run: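 HEK 293T FXR-bla cells, 5 h pre-incubation; compound + CDCA 50 uM final, 16 h, 37 C; beta-lactamase FRET read first, then CellTiter-Glo luminescence, 30 min RT.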

[18] = molecular target: Vitamin D3 receptor (Homo sapiens) (UniProt P11473); experiment: qHTS assay to identify small molecule antagonists of the vitamin D receptor (VDR) signaling pathway (AID 743223; active = well fitted inhibition curve with a large enough effect in the signal ratio in the repeat runs, not every such curve was filed as active; the % refers to the signal ratio)
Sequence of Vitamin D3 receptor (Homo sapiens) (P11473 whole entry, looked up): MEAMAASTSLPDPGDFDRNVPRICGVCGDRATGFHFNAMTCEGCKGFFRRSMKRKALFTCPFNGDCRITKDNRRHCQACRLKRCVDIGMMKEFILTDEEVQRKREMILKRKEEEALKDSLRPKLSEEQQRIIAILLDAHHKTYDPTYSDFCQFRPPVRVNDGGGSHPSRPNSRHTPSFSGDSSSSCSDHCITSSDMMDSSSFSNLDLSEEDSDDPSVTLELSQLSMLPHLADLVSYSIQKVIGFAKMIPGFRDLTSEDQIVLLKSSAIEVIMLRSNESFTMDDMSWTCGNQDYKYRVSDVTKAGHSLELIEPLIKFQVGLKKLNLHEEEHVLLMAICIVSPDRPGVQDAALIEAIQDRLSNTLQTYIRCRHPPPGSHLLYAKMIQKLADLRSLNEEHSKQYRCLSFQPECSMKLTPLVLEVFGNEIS
How it was run: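 Beta-lactamase reporter read-out: FRET substrate fluorescence after 2 h at room temperature, following 16 h exposure of VDR-bla cells to test compound plus 3 nM (final) 1alpha,25-dihydroxyvitamin D3 agonist at 37C.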

[19] = molecular target: Aryl hydrocarbon receptor (Homo sapiens) (UniProt P35869); experiment: qHTS assay to identify small molecule that activate the aryl hydrocarbon receptor (AhR) signaling pathway (AID 743085);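 also: HG2L7.5c1 human HepG2 liver cells with stably integrated DRE-driven firefly reporter; series mostly up to about 70 µM; nearly all actives have a fitted effect of over 15% in size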
Sequence of Aryl hydrocarbon receptor (Homo sapiens) (P35869 whole entry, looked up): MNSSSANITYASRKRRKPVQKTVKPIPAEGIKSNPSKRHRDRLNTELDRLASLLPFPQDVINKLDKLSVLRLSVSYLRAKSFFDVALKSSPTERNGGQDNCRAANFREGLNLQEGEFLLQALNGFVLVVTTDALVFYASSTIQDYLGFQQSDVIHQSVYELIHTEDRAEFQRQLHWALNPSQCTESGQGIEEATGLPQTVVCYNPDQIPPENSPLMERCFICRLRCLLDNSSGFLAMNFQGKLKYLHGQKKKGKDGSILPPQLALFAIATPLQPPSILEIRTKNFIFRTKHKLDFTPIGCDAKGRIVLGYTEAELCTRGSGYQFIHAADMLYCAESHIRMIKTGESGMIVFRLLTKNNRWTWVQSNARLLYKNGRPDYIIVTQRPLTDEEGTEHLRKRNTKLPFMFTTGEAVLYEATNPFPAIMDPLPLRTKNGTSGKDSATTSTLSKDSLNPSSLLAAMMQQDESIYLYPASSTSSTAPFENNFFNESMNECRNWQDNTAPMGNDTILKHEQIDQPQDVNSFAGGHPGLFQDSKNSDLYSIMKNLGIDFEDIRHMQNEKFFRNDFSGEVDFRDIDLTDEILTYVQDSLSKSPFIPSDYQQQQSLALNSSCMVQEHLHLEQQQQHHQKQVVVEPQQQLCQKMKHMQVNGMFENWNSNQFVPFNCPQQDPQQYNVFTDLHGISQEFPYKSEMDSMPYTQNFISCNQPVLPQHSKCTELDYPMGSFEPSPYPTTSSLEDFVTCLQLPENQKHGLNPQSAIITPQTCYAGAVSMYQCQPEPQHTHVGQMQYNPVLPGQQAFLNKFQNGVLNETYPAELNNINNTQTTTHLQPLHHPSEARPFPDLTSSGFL
How it was run: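 Luminescence read-out: ONE-Glo reagent, 30 min at room temperature, in HG2L7.5c1 HepG2 reporter cells treated 24 h at 37C. Viability was measured beforehand by CellTiter-Fluor fluorescence after 30 min at 37C.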

[20] = molecular target: Vitamin D3 receptor (Homo sapiens) (UniProt P11473); experiment: qHTS assay to identify small molecule agonists of the vitamin D receptor (VDR) signaling pathway (AID 743222; calls by dose curve)
How it was run: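 Cells carrying a VDR-driven beta-lactamase reporter are seeded at 2,000 per well and rested 4 h. Compounds in DMSO are added for 16 h at 37C, and FRET substrate fluorescence is measured after 2 h at room temperature.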

Measured: Potency

CCCCCCCCCCCCCCCCC(=O)O
not listed: [18] | [19] | [20]
inactive: all other assays above

O=C(O)CNc1ccccc1
not listed: [12] | [13] | [14] | [19] | [20]
inactive: all other assays above

C=C[Si](OCC)(OCC)OCC
not listed: [3] | [4] | [5] | [11] | [13] | [14] | [16]
inactive: all other assays above

O=C(O)c1ccccc1-n1cc(C(=O)O)c(=O)c2cc(Nc3c(F)cc(F)cc3Cl)c(Cl)cc21
not listed: [5] | [19]
inactive: all other assays above

CCn1nc(Cc2ccccc2)cc1C1CCN(C[C@H]2C[C@H](N(C)[C@@H](C(=O)O)C(C)C)C[C@@H]2c2cccc(F)c2)CC1
inactive: [1] | [19] | [5] | [7] | [9] | [10] | [12] | [15] | [17]

Cc1cc(N)n(-c2ccccc2)n1
not listed: [14] | [16] | [19]
inactive: all other assays above

C1=COCCC1
not listed: [19] | [20]
inactive: all other assays above

C[C@H]1C[C@H]2[C@@H]3CCC4=CC(=O)C=C[C@]4(C)[C@@]3(F)[C@@H](O)C[C@]2(C)[C@@]1(O)C(=O)COP(=O)(O)O
not listed: [2] | [4] | [6] | [14] | [16] | [17] | [20]
inactive: all other assays above

Sc1nc(S)nc(S)n1
not listed: [2] | [3] | [4] | [6] | [10] | [11] | [18]
inactive: all other assays above
